Results published in the supplement of paper PMC10849652.
Targets with a hit are over-represented here; the source holds about 7,900 in all. About 0.6% of all pairs of compound and target were hits. A number with no mark means an inactive call.

How the values were obtained:
Test in all cases: log2 fold change, soluble protein after heating vs DMSO (PISA); higher = thermal stabilisation; K562 cells, 10 uM, 30 min; active = over 0.2 and 3.5 SD of the protein, either way, in both replicates (recomputed)
[1] = compound: NC(=O)Nc1cc(-c2cccc(F)c2)sc1C(=O)N[C@H]1CCCNC1
How it was run: (§1)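 Values are thermal stability changes relative to control samples and are taken from duplicates. They are stated as log2 fold changes. Before quantification by TMTpro 16plex LC-MS/MS with equalised channel sums, K562 cells at 2×10^6 cells/mL were treated with 10 μM compound for 30 min, heated in aliquots for 3 min across 48°C-58°C, pooled, extracted in PBS with 0.5% NP-40 at 4°C, and centrifuged at 21,000xg for 90 min to give the soluble supernatant.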

[2] = compound: NC(=O)c1cnc(N[C@@H]2CCCC[C@@H]2N)nc1Nc1cccc(-n2nccn2)c1
How it was run: as §1

[3] = compound: NC1(c2ccc(-c3nc4ccn5c(=O)[nH]nc5c4cc3-c3ccccc3)cc2)CCC1
How it was run: as §1

[4] = compound: NCC(=O)Nc1ccc(-n2nc(C(F)(F)F)cc2-c2ccc3c(ccc4ccccc43)c2)cc1
How it was run: as §1

[5] = compound: Nc1ccccc1NC(=O)c1ccc(CNC(=O)OCc2cccnc2)cc1 [entinostat]
How it was run: as §1

[6] = compound: O=C(CCCCCCC(=O)Nc1ccccc1)NO [vorinostat]
How it was run: as §1

[7] = compound: O=C(CCCCCCNC(=O)c1cnc(N(c2ccccc2)c2ccccc2Cl)nc1)NO [citarinostat]
How it was run: as §1

[8] = compound: O=C(O)c1ccc2c(c1)nc(Nc1cccc(Cl)c1)c1ccncc12 [silmitasertib]
How it was run: as §1

[9] = compound: O=C1NC(=O)C(c2cnc3ccccn23)=C1c1cn2c3c(cc(F)cc13)CN(C(=O)N1CCCCC1)CC2
How it was run: as §1

[10] = compound: c1cc(OCCN2CCCCC2)cc(-c2n[nH]c3ccc(-c4nnc[nH]4)cc23)c1
How it was run: as §1

[11] = compound: c1cn2cc(-c3ccc4cn[nH]c4c3)nc(Nc3ccc(N4CCOCC4)cc3)c2n1 [entospletinib]
How it was run: as §1

Chain of UniProt Q6P1A2 (Q6P1A2 whole entry, looked up): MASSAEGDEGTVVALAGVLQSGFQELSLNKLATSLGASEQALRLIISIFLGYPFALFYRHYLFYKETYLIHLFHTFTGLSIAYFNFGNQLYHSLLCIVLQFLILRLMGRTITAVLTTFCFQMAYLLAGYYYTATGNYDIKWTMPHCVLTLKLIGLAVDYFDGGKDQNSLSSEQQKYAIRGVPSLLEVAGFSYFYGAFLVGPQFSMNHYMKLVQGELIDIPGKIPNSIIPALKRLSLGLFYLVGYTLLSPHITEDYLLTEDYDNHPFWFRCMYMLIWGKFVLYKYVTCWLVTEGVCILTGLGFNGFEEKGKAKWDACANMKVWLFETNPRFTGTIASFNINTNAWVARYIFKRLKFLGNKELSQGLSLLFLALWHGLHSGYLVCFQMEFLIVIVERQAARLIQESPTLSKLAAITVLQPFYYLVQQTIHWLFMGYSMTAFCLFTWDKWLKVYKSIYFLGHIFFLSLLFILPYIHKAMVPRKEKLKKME
Chain of UniProt P36507 (P36507 whole entry, looked up): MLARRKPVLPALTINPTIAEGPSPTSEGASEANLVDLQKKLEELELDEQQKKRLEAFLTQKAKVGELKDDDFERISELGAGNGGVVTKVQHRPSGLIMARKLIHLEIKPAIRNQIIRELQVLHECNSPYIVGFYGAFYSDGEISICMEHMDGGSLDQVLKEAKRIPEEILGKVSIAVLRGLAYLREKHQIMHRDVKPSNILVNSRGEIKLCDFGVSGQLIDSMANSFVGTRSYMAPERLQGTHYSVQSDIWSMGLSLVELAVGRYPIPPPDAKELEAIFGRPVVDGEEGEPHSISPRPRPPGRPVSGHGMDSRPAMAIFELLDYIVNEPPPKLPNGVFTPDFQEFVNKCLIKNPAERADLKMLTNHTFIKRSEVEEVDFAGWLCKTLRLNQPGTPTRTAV
Chain of UniProt P13473 (P13473 whole entry, looked up): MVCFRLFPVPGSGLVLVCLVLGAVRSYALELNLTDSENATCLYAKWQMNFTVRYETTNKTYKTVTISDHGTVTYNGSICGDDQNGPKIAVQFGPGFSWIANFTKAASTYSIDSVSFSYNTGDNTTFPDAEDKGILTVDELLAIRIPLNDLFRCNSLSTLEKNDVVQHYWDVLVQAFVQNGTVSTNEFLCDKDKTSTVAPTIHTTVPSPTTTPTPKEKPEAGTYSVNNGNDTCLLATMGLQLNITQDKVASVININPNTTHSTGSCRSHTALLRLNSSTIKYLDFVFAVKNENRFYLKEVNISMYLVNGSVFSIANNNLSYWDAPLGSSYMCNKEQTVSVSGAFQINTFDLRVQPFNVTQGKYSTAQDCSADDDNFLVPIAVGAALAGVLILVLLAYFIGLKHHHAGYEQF
Chain of UniProt Q03252 (Q03252 whole entry, looked up): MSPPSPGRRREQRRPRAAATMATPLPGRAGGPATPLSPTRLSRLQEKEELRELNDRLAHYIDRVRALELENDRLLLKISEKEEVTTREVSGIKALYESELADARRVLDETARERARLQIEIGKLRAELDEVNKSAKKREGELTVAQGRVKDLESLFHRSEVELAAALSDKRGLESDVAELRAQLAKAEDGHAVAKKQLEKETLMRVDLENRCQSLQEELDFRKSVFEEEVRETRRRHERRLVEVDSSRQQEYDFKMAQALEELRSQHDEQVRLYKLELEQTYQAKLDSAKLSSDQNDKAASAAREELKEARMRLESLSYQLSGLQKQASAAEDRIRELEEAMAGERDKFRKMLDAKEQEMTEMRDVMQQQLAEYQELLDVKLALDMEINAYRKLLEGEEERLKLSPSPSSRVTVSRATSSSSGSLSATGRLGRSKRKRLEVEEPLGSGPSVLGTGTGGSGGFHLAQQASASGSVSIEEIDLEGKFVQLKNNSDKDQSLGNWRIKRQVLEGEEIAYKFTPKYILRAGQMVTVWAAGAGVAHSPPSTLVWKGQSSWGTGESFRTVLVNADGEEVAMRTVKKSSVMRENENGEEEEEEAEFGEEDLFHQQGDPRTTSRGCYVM
Chain of UniProt Q8N108 (Q8N108 whole entry, looked up): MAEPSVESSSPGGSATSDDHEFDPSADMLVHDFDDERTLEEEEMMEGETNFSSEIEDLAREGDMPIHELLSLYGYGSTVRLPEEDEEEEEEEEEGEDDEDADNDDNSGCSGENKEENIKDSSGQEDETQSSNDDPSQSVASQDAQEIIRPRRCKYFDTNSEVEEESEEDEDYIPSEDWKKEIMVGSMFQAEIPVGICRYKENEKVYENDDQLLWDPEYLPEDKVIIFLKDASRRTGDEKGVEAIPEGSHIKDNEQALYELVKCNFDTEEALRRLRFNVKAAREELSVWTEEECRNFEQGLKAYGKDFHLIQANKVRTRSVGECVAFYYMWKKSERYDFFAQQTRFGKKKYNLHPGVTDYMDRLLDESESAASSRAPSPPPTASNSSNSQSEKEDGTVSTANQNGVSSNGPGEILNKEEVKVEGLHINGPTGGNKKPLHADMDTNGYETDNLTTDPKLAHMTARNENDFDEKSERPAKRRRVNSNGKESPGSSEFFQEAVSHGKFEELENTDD
Chain of UniProt O14880 (O14880 whole entry, looked up): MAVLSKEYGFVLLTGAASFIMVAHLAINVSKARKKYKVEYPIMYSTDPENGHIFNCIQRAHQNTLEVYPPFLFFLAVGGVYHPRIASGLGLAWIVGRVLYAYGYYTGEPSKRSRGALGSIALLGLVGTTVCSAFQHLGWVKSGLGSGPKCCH
Chain of UniProt Q9Y383 (Q9Y383 whole entry, looked up): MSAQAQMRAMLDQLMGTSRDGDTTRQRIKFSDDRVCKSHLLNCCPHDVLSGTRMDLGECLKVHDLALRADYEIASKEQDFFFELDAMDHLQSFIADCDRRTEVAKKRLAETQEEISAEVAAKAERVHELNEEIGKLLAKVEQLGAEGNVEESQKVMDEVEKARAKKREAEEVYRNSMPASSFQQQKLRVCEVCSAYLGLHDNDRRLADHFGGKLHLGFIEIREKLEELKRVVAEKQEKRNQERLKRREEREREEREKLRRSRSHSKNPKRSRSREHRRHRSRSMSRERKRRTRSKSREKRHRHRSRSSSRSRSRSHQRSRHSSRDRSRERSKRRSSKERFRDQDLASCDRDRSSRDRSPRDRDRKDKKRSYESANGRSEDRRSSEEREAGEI
Chain of UniProt Q9HCC0 (Q9HCC0 whole entry, looked up): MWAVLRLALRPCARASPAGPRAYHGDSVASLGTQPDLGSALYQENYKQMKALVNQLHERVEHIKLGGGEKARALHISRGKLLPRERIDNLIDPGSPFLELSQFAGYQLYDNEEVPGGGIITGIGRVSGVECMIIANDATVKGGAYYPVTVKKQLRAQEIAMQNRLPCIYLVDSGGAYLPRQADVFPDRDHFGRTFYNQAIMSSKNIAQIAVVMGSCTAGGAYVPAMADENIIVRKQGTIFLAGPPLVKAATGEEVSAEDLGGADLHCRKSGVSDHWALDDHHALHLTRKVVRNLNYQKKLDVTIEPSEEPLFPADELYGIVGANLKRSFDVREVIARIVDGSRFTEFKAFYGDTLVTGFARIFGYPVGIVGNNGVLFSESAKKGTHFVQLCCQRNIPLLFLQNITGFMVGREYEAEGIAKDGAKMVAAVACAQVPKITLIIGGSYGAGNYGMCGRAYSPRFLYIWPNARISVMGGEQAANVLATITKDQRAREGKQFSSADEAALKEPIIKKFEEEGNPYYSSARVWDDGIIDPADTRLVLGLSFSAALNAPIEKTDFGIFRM
Chain of UniProt Q16539 (Q16539 whole entry, looked up): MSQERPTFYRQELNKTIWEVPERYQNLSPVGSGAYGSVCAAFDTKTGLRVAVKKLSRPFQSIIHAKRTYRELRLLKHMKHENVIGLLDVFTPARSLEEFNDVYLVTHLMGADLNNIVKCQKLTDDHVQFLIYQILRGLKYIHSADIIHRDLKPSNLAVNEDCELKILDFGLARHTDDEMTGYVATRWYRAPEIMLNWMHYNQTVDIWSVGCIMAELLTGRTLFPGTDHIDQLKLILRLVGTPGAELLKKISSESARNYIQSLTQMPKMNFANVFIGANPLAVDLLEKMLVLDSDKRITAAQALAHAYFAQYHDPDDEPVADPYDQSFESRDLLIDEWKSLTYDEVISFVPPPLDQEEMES
Chain of UniProt Q9Y2X0 (Q9Y2X0 whole entry, looked up): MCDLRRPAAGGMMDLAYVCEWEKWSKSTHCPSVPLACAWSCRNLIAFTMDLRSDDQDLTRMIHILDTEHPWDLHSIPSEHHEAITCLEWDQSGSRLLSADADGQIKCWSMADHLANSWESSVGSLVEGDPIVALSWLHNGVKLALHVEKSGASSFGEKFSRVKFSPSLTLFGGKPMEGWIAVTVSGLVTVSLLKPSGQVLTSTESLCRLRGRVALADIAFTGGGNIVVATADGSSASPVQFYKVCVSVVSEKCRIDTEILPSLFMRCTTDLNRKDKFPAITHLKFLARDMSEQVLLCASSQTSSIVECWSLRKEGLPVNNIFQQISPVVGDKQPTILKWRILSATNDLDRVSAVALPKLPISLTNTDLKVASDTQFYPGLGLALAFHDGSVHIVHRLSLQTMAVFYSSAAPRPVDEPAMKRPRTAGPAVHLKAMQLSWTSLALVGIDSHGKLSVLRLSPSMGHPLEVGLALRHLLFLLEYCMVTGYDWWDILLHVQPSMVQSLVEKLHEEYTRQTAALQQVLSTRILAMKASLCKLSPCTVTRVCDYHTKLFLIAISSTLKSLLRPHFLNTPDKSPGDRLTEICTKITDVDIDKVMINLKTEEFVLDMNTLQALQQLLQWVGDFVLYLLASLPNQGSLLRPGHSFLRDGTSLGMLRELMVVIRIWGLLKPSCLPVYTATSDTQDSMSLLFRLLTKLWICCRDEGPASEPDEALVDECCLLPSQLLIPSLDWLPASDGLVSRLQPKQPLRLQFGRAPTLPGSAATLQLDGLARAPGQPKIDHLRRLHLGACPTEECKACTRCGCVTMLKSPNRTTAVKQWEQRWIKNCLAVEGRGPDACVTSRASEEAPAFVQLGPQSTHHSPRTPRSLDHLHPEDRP
Chain of UniProt P14174 (P14174 whole entry, looked up): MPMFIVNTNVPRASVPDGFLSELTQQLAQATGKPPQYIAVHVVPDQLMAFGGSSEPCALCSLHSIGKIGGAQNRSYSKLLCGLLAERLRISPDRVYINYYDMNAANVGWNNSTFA

Target	log2 fold change [1]	log2 fold change [2]	log2 fold change [3]	log2 fold change [4]	log2 fold change [5]	log2 fold change [6]	log2 fold change [7]	log2 fold change [8]	log2 fold change [9]	log2 fold change [10]	log2 fold change [11]
MAP2K2 (UniProt P36507)	0	-0.042	-0.023	-0.003	0.061	0.039	-0.051	-0.098	-0.055	-0.018	0.021
MIER1 isoform 12 (UniProt Q8N108)	-0.026	-0.03	-0.074	-0.025	0.292 (active)	0.28 (active)	0.273 (active)	-0.017	-0.066	-0.061	-0.002
ITIH4 (UniProt Q14624)	0.064	-0.041	-0.136	-0.054	0.048	0.343	0.054	0.083	-0.005	0.275	0.124
KIF3A (UniProt Q9Y496)	0.075	0.078	-0.011	-0.014	-0.011	-0.137	-0.076	-0.068	-0.048	-0.051	0.491 (active)
MCCC2 (UniProt Q9HCC0)	0.047	-0.014	0.036	0.06	0.005	-0.043	0.083	0.025	0.006	-0.024	-0.002
MAP1LC3B2 (UniProt A6NCE7)	-0.023	-0.022	-0.128	-0.085	0.012	-0.058	0.046	-0.015	-0.001	-0.103	-0.001
L2HGDH (UniProt Q9H9P8)	-0.035	-0.026	-0.145	0.007	-0.012	-0.014	0.029	0.15	-0.053	0.029	0.039
MED17 (UniProt Q9NVC6)	0.068	-0.33 (active)	0.049	-0.034	-0.128	0.045	0.014	0.074	0.112	0.126	-0.068
MIF (UniProt P14174)	-0.059	0.092	0.103	0.048	0.099	-0.085	-0.013	0.036	-0.196	0.063	0.111
ILVBL (UniProt A1L0T0)	-0.053	-0.036	-0.022	-0.007	-0.041	0.002	0.064	-0.008	-0.009	-0.064	-0.028
LRBA (UniProt P50851)	0.002	-0.058	-0.146	-0.039	0.016	0.049	0.034	0.033	-0.025	-0.026	-0.002
KDM3B (UniProt Q7LBC6)	-0.051	-0.033	-0.114	-0.088	0.027	0.069	0.098	0.056	-0.064	-0.023	-0.027
MCUR1 (UniProt Q96AQ8)	-0.043	-0.048	0.011	0.01	-0.028	-0.026	-0.001	-0.023	-0.036	-0.018	0.018
LSS (UniProt P48449)	0.017	0.108	0.142	-0.049	0.003	0.052	-0.01	0.001	-0.001	-0.033	0.004
LDLR (UniProt P01130)	0.005	0.093	0.008	0.124	0.057	-0.038	-0.035	0.074	0.019	-0.071	-0.008
LAMP2 (UniProt P13473)	-0.013	0.043	-0.122	0.055	-0.045	0.083	0.158	0.005	0.065	-0.11	0.023
MICOS13 (UniProt Q5XKP0)	-0.018	-0.023	-0.119	0.029	0.041	0.018	0.028	-0.02	-0.106	0.025	0.049
LUC7L2 (UniProt Q9Y383)	-0.221	-0.025	0.09	-0.133	0.025	0.029	0.074	-0.233	0.002	-0.095	0
MAPK14 isoform 2 (UniProt Q16539)	-0.052	0.028	-0.192	-0.168	0.016	-0.055	0.085	0.477	-0.004	0.024	-0.032
MGST3 (UniProt O14880)	-0.04	-0.07	0.076	0.009	-0.047	-0.043	-0.005	-0.011	-0.025	-0.056	0.054
MED16 (UniProt Q9Y2X0)	0.108	0.021	-0.005	-0.044	-0.047	0.107	-0.094	0.026	0.06	-0.117	0.014
LPCAT3 (UniProt Q6P1A2)	-0.074	-0.105	-0.185	-0.229	0.044	0.024	0.087	0.05	-0.091	0.072	0.012
KIAA1324L (UniProt A8MWY0)	-0.016	-0.015	-0.138	0.009	-0.067	0.003	0.004	-0.014	-0.013	-0.094	0.028
LMNB2 (UniProt Q03252)	0.079	-0.077	0.068	-0.09	-0.006	-0.047	0.015	0.018	-0.101	-0.07	-0.082
MFSD11 (UniProt O43934)	0.035	0.038	-0.202	0.002	-0.112	-0.028	-0.096	0.044	-0.04	0.063	0.109
LIMA1 isoform 4 (UniProt Q9UHB6)	0.062	-0.045	0.081	0.006	0.004	0.067	-0.024	-0.006	-0.073	-0.012	-0.119
MAP4 (UniProt E7EVA0)	0.162	0.165	0.144	0.105	-0.096	-0.018	-0.164	0.003	0.106	-0.075	-0.007
